Values joined by “and” are separate entries in the source; they are usually repeats but may differ in a detail not shown here. Equal values may be shown once. Some compounds were tested as several samples or in several runs, with calls that do not always agree. Active and inactive are the calls of the source. The calls were made as follows: active = hit-call score of the fitted dose curve at least 0.9, where 1 is the maximum; inactive = score below 0.9.
Columns and labels:
Conditions in all cases: primary human HUVEC with PBMC; actives raise or lower the signal
[1] = read-out: Interleukin-1 alpha (IL1a), IL1A (gene 3552); experiment: BSK_LPS_IL1a: BioMAP Diversity Plus: LPS Assay for Interleukin-1 alpha (IL1a) Biomarker Activity (AID 2283080)
Method in brief: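 Human umbilical vein endothelial cells co-cultured with PBMC and stimulated with LPS; IL-1a measured by ELISA 24 h after dosing. Bidirectional fitting against DMSO; cytotoxicity checked by SRB staining in parallel cultures.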

[2] = read-out: Monocyte Chemoattractant Protein-1 (MCP1), CCL2 (gene 6347); experiment: BSK_LPS_MCP1: BioMAP Diversity Plus: LPS Assay for Monocyte Chemoattractant Protein-1 (MCP1) Biomarker Activity (AID 2283081);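 as to AC50: secreted MCP-1 protein quantified by ELISA in culture supernatant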
Method in brief: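 Human umbilical vein endothelial cells co-cultured with PBMC, LPS-stimulated; secreted MCP-1 measured by ELISA 24 h after compound addition. Bidirectional curve fitting against DMSO baseline; SRB total-protein staining in parallel cultures for cytotoxicity.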

[3] = BSK_LPS_PGE2: BioMAP Diversity Plus: LPS Assay for Prostaglandin E2 (PGE2) Biomarker Activity (AID 2283082)
Method in brief: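 PGE2 release measured by ELISA in an LPS-activated co-culture of human umbilical vein endothelial cells and peripheral blood mononuclear cells, read at 24 h post-dosing. DMSO served as baseline for bidirectional curve fitting.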

[4] = read-out: Macrophage colony-stimulating factor (MCSF), CSF1 (gene 1435); experiment: BSK_LPS_MCSF: BioMAP Diversity Plus: LPS Assay for Macrophage colony-stimulating factor (MCSF) Biomarker Activity (AID 2283083)
Method in brief: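 HUVEC–PBMC co-culture, M-CSF measured by ELISA 24 h after chemical dosing. Fitted in both directions relative to DMSO as negative control; overt cytotoxicity assessed by SRB total-protein staining in parallel cultures.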

[5] = read-out: Tissue Factor, F3 (gene 2152); experiment: BSK_LPS_TissueFactor: BioMAP Diversity Plus: LPS Assay for Tissue Factor Biomarker Activity (AID 2283084)
Method in brief: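 Human umbilical vein endothelial cells co-cultured with PBMC were dosed with compound. Cell-surface CD142 was measured by ELISA 24 h later. Activity was fitted bidirectionally against DMSO, with SRB total-protein staining in parallel cultures for cytotoxicity.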

[6] = read-out: Tumor necrosis factor (Homo sapiens) (UniProt P01375); experiment: BSK_LPS_TNFa: BioMAP Diversity Plus: LPS Assay for Tumour Necrosis Factor alpha (TNFa) Biomarker Activity (AID 2283085);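 as to AC50: TNFa protein level quantified by ELISA in the co-culture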
Method in brief: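 TNFa was quantified by ELISA in LPS-activated co-cultures of human endothelial cells and PBMC, 24 h post-dosing. Both increases and decreases versus DMSO were fitted.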

[7] = read-out: Vascular cell adhesion molecule 1 (VCAM1), VCAM1 (gene 7412); experiment: BSK_LPS_VCAM1: BioMAP Diversity Plus: LPS Assay for Vascular cell adhesion molecule 1 (VCAM1) Biomarker Activity (AID 2283086)
Method in brief: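 VCAM-1 quantified by ELISA in an LPS-activated co-culture of human endothelial cells and peripheral blood mononuclear cells, read 24 h post-treatment. Fitted in both directions versus DMSO; parallel SRB staining flags overt cytotoxicity.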

CD38, CD38 (gene 952) = experiment: BSK_SAg_CD38: BioMAP Diversity Plus: SAg Assay for CD38 Biomarker Activity (AID 2283087)
Method in brief: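 CD38 quantified by ELISA (fluorescence) in a superantigen-activated endothelial cell–PBMC co-culture at 24 h post-dose. Activity fitted in both directions relative to DMSO; parallel SRB and Alamar Blue cytotoxicity read-outs.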

CD40, CD40 (gene 958) = experiment: BSK_SAg_CD40: BioMAP Diversity Plus: SAg Assay for CD40 Biomarker Activity (AID 2283088)
Method in brief: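 HUVEC plus PBMC co-culture, superantigen-activated, with CD40 read by ELISA 24 h after dosing. Curves fitted in both directions against DMSO. Overt cytotoxicity checked by parallel SRB total-protein staining.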

CD69, CD69 (gene 969) = experiment: BSK_SAg_CD69: BioMAP Diversity Plus: SAg Assay for CD69 Biomarker Activity (AID 2283089);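 as to AC50: cell surface CD69 protein quantified by ELISA with fluorescence detection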
Method in brief: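 HUVEC co-cultured with PBMC were dosed with chemical, and CD69 was measured by ELISA with fluorescence read-out 24 h later. Bidirectional curve fitting used DMSO as negative control and activity baseline.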

Measured: AC50

Sequence of Tumor necrosis factor (Homo sapiens) (P01375 whole entry, looked up): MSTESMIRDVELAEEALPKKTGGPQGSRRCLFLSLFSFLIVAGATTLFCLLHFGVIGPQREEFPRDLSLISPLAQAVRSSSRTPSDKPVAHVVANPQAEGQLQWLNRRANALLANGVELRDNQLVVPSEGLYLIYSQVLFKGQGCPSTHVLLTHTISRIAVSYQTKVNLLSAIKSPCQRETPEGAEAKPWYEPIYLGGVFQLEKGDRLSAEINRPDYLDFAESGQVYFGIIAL

FC(F)(I)C(F)(F)C(F)(F)C(F)(F)I
inactive: [1] | [2] | [3] | [4] | [5] | [6] | [7] | CD38, CD38 (gene 952) | CD40, CD40 (gene 958) | CD69, CD69 (gene 969)
active: CD69, CD69 (gene 969) 46.7 µM

C=C(C)C(=O)OCC(F)(F)C(F)(F)C(F)(F)F
inactive: [1] | [2] | [3] | [4] | [5] | [6] | [7] | CD38, CD38 (gene 952) | CD40, CD40 (gene 958) | CD69, CD69 (gene 969)

CCCCNc1ccccc1
inactive: [1] | [2] | [3] | [4] | [5] | [6] | [7] | CD38, CD38 (gene 952) | CD40, CD40 (gene 958) | CD69, CD69 (gene 969)

OCC(F)(F)C(F)(F)C(F)(F)F
inactive: [1] | [2] | [3] | [4] | [5] | [6] | [7] | CD38, CD38 (gene 952) | CD40, CD40 (gene 958) | CD69, CD69 (gene 969)

FC1CC(F)(F)C(F)(F)C1(F)F (centres undefined)
inactive: [1] | [2] | [3] | [4] | [5] | [6] | [7] | CD38, CD38 (gene 952) | CD40, CD40 (gene 958) | CD69, CD69 (gene 969)

CCO[Si](CCC(F)(F)C(F)(F)C(F)(F)C(F)(F)C(F)(F)C(F)(F)F)(OCC)OCC
inactive: [1] | [2] | [4] | [5] | [6] | [7] | CD38, CD38 (gene 952) | CD40, CD40 (gene 958) | CD69, CD69 (gene 969)

CCc1c(Br)c(Br)c(Br)c(Br)c1Br
active: CD38, CD38 (gene 952) 20 µM
inactive: [1] | [2] | [4] | [5] | [6] | [7] | CD40, CD40 (gene 958) | CD69, CD69 (gene 969)

O=C(Cl)C(F)(F)C(F)(F)C(F)(F)C(F)(F)C(F)(F)C(F)(F)C(F)(F)C(F)(F)F
active: [2] 45.7 µM and 47.4 µM and 54.8 µM | [5] 39.5 µM and 30 µM | [6] 54.8 µM and 48.8 µM and 47.2 µM | [7] 30 µM and 40.7 µM and 45.5 µM | CD38, CD38 (gene 952) 39.6 µM and 30 µM | CD40, CD40 (gene 958) 30 µM and 48.9 µM | CD69, CD69 (gene 969) 24.5 µM and 30 µM and 43.1 µM
inactive: [1] | [4] | [5] | CD38, CD38 (gene 952) | CD40, CD40 (gene 958)

CCCCCCC(C)OC(=O)CCCCC(=O)OC(C)CCCCCC (centres undefined)
active: [6] 25.3 µM
inactive: [1] | [2] | [4] | [5] | [7] | CD38, CD38 (gene 952) | CD40, CD40 (gene 958) | CD69, CD69 (gene 969)

FC(F)(F)C(F)(F)C(F)(F)C(F)(F)C(F)(F)C(F)(F)C(F)(F)I
inactive: [1] | [2] | [4] | [5] | [6] | [7] | CD38, CD38 (gene 952) | CD40, CD40 (gene 958) | CD69, CD69 (gene 969)

FC(F)(F)C(F)(F)C(F)(F)C(F)(F)C(F)(F)C(F)(F)CC1CO1 (centres undefined)
inactive: [1] | [2] | [4] | [5] | [6] | [7] | CD38, CD38 (gene 952) | CD40, CD40 (gene 958) | CD69, CD69 (gene 969)

OCC(F)(F)C(F)(F)C(F)(F)C(F)(F)C(F)(F)C(F)F
inactive: [1] | [2] | [4] | [5] | [6] | [7] | CD38, CD38 (gene 952) | CD40, CD40 (gene 958) | CD69, CD69 (gene 969)

O=C(O)C(F)(OC(F)(F)C(F)(OC(F)(F)C(F)(F)C(F)(F)F)C(F)(F)F)C(F)(F)F (centres undefined)
inactive: [1] | [2] | [4] | [5] | [6] | [7] | CD38, CD38 (gene 952) | CD40, CD40 (gene 958) | CD69, CD69 (gene 969)

OCC(F)(F)C(F)(F)C(F)(F)C(F)F
inactive: [1] | [2] | [4] | [5] | [6] | [7] | CD38, CD38 (gene 952) | CD40, CD40 (gene 958) | CD69, CD69 (gene 969)

FC(F)(F)C(F)(F)C(F)(F)C(F)(F)CCI
inactive: [1] | [2] | [4] | [5] | [6] | [7] | CD38, CD38 (gene 952) | CD40, CD40 (gene 958) | CD69, CD69 (gene 969)

O=S(=O)(O)C(F)(F)C(F)(F)C(F)(F)C(F)(F)C(F)(F)C(F)(F)C(F)(F)F
inactive: [1] | [2] | [4] | [5] | [6] | [7] | CD38, CD38 (gene 952) | CD40, CD40 (gene 958) | CD69, CD69 (gene 969)

CC(C)(C)C(=O)CC(=O)C(F)(F)C(F)(F)C(F)(F)F
inactive: [1] | [2] | [4] | [5] | [6] | [7] | CD38, CD38 (gene 952) | CD40, CD40 (gene 958) | CD69, CD69 (gene 969)

O[Si](c1ccccc1)(c1ccccc1)c1ccccc1
active: [2] 28.9 µM | [4] 20 µM | CD38, CD38 (gene 952) 32.6 µM | CD40, CD40 (gene 958) 29.6 µM | CD69, CD69 (gene 969) 31.7 µM
inactive: [1] | [5] | [6] | [7]

CCCCOCCOCCOC(=O)CCCCC(=O)OCCOCCOCCCC
active: [6] 5.67 µM
inactive: [1] | [2] | [4] | [5] | [7] | CD38, CD38 (gene 952) | CD40, CD40 (gene 958) | CD69, CD69 (gene 969)

CCc1ccc(C(c2ccc(CC)cc2)C(Cl)Cl)cc1
inactive: [5]
active: [1] 20 µM | [2] 31.4 µM | [4] 20 µM | [6] 29.9 µM | [7] 27.2 µM | CD38, CD38 (gene 952) 27.7 µM | CD40, CD40 (gene 958) 28.9 µM | CD69, CD69 (gene 969) 15.1 µM

Source: PubChem BioAssay (EPA / NIEHS)
